From PubChem BioAssay AID2060323 (National Center for Advancing Translational Sciences (NCATS), 2025)
Results filed as inconclusive are left out. A number with no mark means an inactive call. The source made the active and inactive calls. The call rests on the fitted dose curve; in most records, active means well fitted activation curve with a large enough effect; inconclusive means small, poorly fitted or top-dose-only effect; inactive means no such curve, though single readings can be large or run the other way.

Biological target: Cellular tumor antigen p53 (Homo sapiens) (UniProt P04637)
Sequence (P04637 whole entry, looked up): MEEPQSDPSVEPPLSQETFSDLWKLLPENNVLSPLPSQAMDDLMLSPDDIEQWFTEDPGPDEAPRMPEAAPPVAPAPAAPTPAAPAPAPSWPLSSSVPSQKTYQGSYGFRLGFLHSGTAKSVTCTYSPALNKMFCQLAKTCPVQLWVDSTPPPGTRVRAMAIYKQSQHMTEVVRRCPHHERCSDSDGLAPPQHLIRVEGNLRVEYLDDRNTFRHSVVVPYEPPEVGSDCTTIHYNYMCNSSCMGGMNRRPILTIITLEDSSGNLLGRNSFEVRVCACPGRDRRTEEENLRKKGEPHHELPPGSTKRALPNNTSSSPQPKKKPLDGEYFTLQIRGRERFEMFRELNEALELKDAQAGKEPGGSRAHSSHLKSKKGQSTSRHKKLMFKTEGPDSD
Experiment: Confirmatory qHTS for small molecule compounds that upregulate eGFP-tagged delta133p53alpha (in C-terminal) cells.
Conditions: delta133p53alpha-eGFP (C-terminal) reporter cells, GFP fluorescence upregulation; series mostly up to 57.5 µM; activation (upregulation): at the top concentration
Source text: Assay Development and Screening Technology
National Center for Advancing Translational Sciences (NCATS),
National Institute of Health (NIH), Rockville, Maryland
Cellular senescence (CS) is one of the hallmarks of aging and age-related diseases. Senescent cells are characterized by an irreversible growth arrest, an increase in senescence-associated beta-galactosidase (SA-beta-gal) activity and p16INK4a expression, an activation of the DNA damage response pathways, and the emergence of a senescence-associated secretory phenotype (SASP).
Delta133p53alpha, a human/primate-specific p53 protein isoform, delays or inhibits the induction of CS and SASP in various types of human cells, including progeria-derived fibroblasts, primary normal astrocytes, and CD8+ T lymphocytes. Induction of delta133p53alpha with small molecule compounds may provide therapeutic opportunities for inhibition of senescence/SASP-associated pathologies in progeria syndromes, astrocyte-mediated neuroprotection in neurodegenerative diseases, and possibly prevention and treatment of a wider range of senescence- and aging-associated diseases.
Here we report the development and validation of a cell-based quantitative high throughput screening (qHTS) assay in 1,536-well format. This qHTS assay uses the NCI-H358 cell line with doxycycline-inducible expression of enhanced green fluorescent protein (eGFP)-tagged delta133p53alpha, which allows efficient and highly quantitative measurement of the protein levels.
PROTOCOL TABLE (as described by Inglese J, Shamu CE and Guy RK. 2007)
SEQUENCE No. (e.g., 1, 2, 3, etc.); […] (e.g., Cells, Incubation, Reagent, etc.); VALUE; DESCRIPTION.
1; Cells; 4uL; 800 doxycycline treated cells / well in doxycycline-free media, 1536-well black, clear-bottom low base Aurora microplates.
2; Compounds; 23 nL; Kalypsis pin tool (Wako) equipped with 1536-well pin heads, 5-azacytidine positive control.
3; Incubation; 24 hr; 37C, 5% CO2; 95% relative humidity.
4; Aspiration; 1x; BioTek EL406 washer dispenser (Agilent).
5; Fixing; 3.5% paraformaldehyde, BioTek EL406 washer dispenser (Agilent).
6; Washing; 1x PBS; BioTek EL406 washer dispenser (Agilent).
7; Nuclei staining; 1:1000 dilution of Hoechst 33342 (Thermofisher), BioTek EL406 washer dispenser (Agilent).
8; Incubation; 20 min; in the dark at room temperature.
9; Washing; 2x, 1x PBS (ThermoFisher), BioTek EL406 washer dispenser (Agilent).
10; Reagent; 10 uL; 1x PBS per well, sealed with clear adhesive tape.
11; Detection; Fluorescence, Acumen eX3 laser scanning cytometer (STP Labtech), GFP filters […].
NOTES (numbers refer to sequence numbers above).
1. NCI-H358 cells expressing eGFP-tagged delta133p53alpha were grown in T75 culture flasks and treated with doxycycline for 24h, at 10 ng/ml for eGFP-D133p53a cells (N-terminal cell) and 100 ng/ml for D133p53a-eGFP cells (C-terminal cells). Cells were trypsinized, counted using a Counted 3 Automated Cell Counter (Thermo Fisher), and diluted to a concentration of 200,000 cells/ml. A Multidrop Combi Reagent Dispenser (ThermoFisher) was used to dispense 800 cells/well in […] of doxycycline-free media, into 1536-well black/clear bottom low base plates (AuroraMicroplates).
2. After plating cells, 23 nl of compound library, DMSO vehicle control or positive control (5-azacytidine) were transferred by Pin Tool (Wako). The plate map layout was the same for each plate: (column 1) non-doxycycline treated cells + DMSO vehicle control; (column 2) doxycycline treated cells + DMSO vehicle control baseline; (column 3) doxycycline treated cells + positive control 57.5 uM final concentration 5-azacytidine; (column 4) doxycycline treated cells + serial dilution of 5-azacytidine, 16-point 1:2 titration spanning 1.8 nM to […] final concentration; (columns 5-48) doxycycline treated cells + titration of library compounds.
3. Cells were incubated at 37 °C, 5 % CO2, 95% RH with breathable metal lid for 24h.
4-10. […]

Row | Structure (SMILES) | Potency | activation (upregulation)
1 | CC[n+]1c(/C=C/C=C2/N(C)c3ccccc3C2(C)C)sc2ccccc21 | 12.2 µM (active) | –
2 | O=C(O)c1cc2cc(F)ccc2[nH]1 | – | 3.59%
3 | O=C1C(SCCO)=C(SCCO)C(=O)c2ccccc21 | 9.68 µM (active) | –
4 | Cc1cc(O)c2c(c1)C(=O)c1cc(O)cc(O)c1C2=O | 21.7 µM (active) | –
5 | COC(=O)[C@H]1[C@H]2C[C@@H]3c4[nH]c5cc(OC)ccc5c4CCN3C[C@H]2C[C@@H](OC(=O)c2cc(OC)c(OC)c(OC)c2)[C@@H]1OC | 30.6 µM (active) | –
6 | O=Nc1c(-c2c(O)[nH]c3cc(Br)ccc23)[nH]c2ccccc12 | – | 4.1%
7 | N#Cc1cc([N+](=O)[O-])c2sc(C(N)=O)[n+]([O-])c2c1 | – | 3.58%
8 | CC(C)(CO)Cc1cc(C(C)(C)C)c(O)c(C(C)(C)C)c1 | – | 3%
9 | CN(C)c1nc(N)c(C(=O)N=C(N)N)nc1Cl | – | 4.57%
10 | COc1cc2c(cc1OC)-c1cc(=Nc3c(C)cc(C)cc3C)n(C)c(=O)n1CC2 | – | -16.1%
11 | O=C(c1cc(O)c(O)c([N+](=O)[O-])c1)c1ccccc1F | – | 3.4%
12 | CCCCCCCCCCCCCCCCCCOC[C@H](COP(=O)([O-])OCC[N+](C)(C)C)OC | – | -18%
13 | CC12C(=O)OC(=O)C1(C)C1CCC2O1 (stereo not given) | 4.85 µM (active) | –
14 | O=C(N[C@@H](Cc1ccccc1)C(=O)CCl)OCc1ccccc1 | 3.85 µM (active) | –
15 | Brc1c(Br)c(Br)c2[nH]cnc2c1Br | 21.7 µM (active) | –
16 | O=[N+]([O-])c1ccc2c(c1)S(=O)(=O)C=C2 | 8.63 µM (active) | –
17 | C#C[C@]1(O)CC[C@H]2[C@@H]3CCC4=Cc5oncc5CC4(C)[C@H]3CCC21C (stereo not given in full) | – | 8.44%
18 | CC1CN(S(=O)(=O)c2cccc3cnccc23)CCN1 (stereo not given) | – | 0.467%
19 | CC1c2cccc(O)c2C(O)=C2C(=O)C3(O)C(O)=C(C(N)=O)C(=O)C(N(C)C)C3C(O)C21 (stereo not given) | 0.0061 µM (active) | –
20 | C[n+]1cc2c3c(ccc2c2ccc4cc5c(cc4c21)OCO5)OCO3 | 0.968 µM (active) | –

Row | Structure (SMILES) | Potency | activation (upregulation)
21 | CCN1CCCC1CNC(=O)c1cc(S(=O)(=O)CC)c(N)cc1OC (stereo not given) | – | 27.8%
22 | C=CCNc1ncnc2ccc(Br)cc12 | – | -0.729%
23 | Nc1nc(Cl)nc2c1ncn2[C@@H]1O[C@H](COP(=O)(O)OP(=O)(O)OP(=O)(O)O)[C@@H](O)[C@H]1O | – | -17.8%
24 | O=C1NC(=O)c2c1c(-c1ccccc1)cc1[nH]c3ccc(O)cc3c21 | – | 9.9%
25 | O=C1NCc2c1c1c3ccccc3[nH]c1c1[nH]c3ccccc3c21 | 27.3 µM (active) | –
26 | CN(C)CCCC1(c2ccc(F)cc2)OCc2cc(C#N)ccc21 (stereo not given) | – | 0.697%
27 | CC(=O)SC1CC2=CC(=O)CC[C@]2(C)C2CC[C@@]3(C)C(CC[C@@]34CCC(=O)O4)C12 (stereo not given in full) | – | -5.04%
28 | NS(=O)(=O)c1ccc(-n2nc(C(F)(F)F)cc2-c2ccc(Cl)cc2)cc1 | – | 9.14%
29 | CCCCS(=N)(=O)CCC(N)C(=O)O (stereo not given) | – | 0.0359%
30 | CC[C@@]1(O)C(=O)OCc2c1cc1n(c2=O)Cc2cc3c(CN(C)C)c(O)ccc3nc2-1 | 4.85 µM (active) | –
31 | O=C1N(c2ccccc2)c2ccccc2C1(Cc1ccncc1)Cc1ccncc1 | – | 10.3%
32 | CNC(=O)[C@H]1O[C@@H](n2cnc3c(NCc4cccc(I)c4)ncnc32)[C@H](O)[C@@H]1O | – | -35.1%
33 | COc1ccc(/C=C2\COc3ccc(C)cc3C2=O)cc1O | 43.2 µM (active) | –
34 | CC(C)(C(=O)O)c1ccc(C(O)CCCN2CCC(C(O)(c3ccccc3)c3ccccc3)CC2)cc1 (stereo not given) | – | 6.95%
35 | COc1cc(/C=C(\C#N)C(=O)c2ccc(O)c(O)c2)cc(I)c1O | 12.2 µM (active) | –
36 | O=C1NC(=O)c2cc(Nc3ccccc3)c(Nc3ccccc3)cc21 | 9.68 µM (active) | –
37 | CC(C)(C)[C@]1(O)CCN2C[C@H]3c4ccccc4CCc4cccc(c43)[C@@H]2C1 | inactive | –
38 | CCCC(=O)NCCc1c2n(c3ccc(OC)cc13)CCCc1ccccc1-2 | – | 10.5%
39 | Cc1cc(C)c(/C=C2\C(=O)Nc3ccccc32)[nH]1 | 7.69 µM (active) | –
40 | CC(=O)N[C@@H](CS)C(=O)O | – | -5.47%
